# Measured values reported in PubChem BioAssay AID1508600 (Functional Genomics Laboratory (NCATS/FGL), 2020).
# The campaign covered roughly 53,000 sequences. About 3,700 (7%) were called active.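 How the source made its calls: active means gene knockdowns whose robust z-score for IL-1 alpha signal is at least 2 or at most -2, so actives lie on both sides; inactive means the rest.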 Many of the other results were omitted from the sample, so actives are more common in it than they were.
# Experiment: Components of the Cytosolic LPS Sensing Pathway: Gene Identification via Genome-wide siRNA Screen;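 further: robust z of the log signal after scaling to non-targeting control siRNA wells of the plate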
# Conditions: RAW264.7 macrophages, IL-1a HTRF, actives lie on both sides, screened at 100 nM (by protocol), cells primed 5 h with Pam3CSK4 first
# Method in brief: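 RAW264.7; siRNA 100 nM final, RNAiMAX, 48h 37 degrees C; Pam3CSK4 5 h; LipidA + TransIT-TKO 24 h; IL-1a HTRF; CellTiter-Glo viability; robust z vs negative-control median.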
row,Sequence,z-score
1,GGUUUCCAGUUAUCUUAAUTT against Glipr1l2,1.46 (inactive)
2,GGACCUGAAUAAGACUAUUTT against Lgmn,-0.429 (inactive)
3,GGAUUCAGCAAAUGCUUCCTT against Rcor3,2.31 (active)
4,GCCAAGGACUCAGUGAAUGTT against Iqsec2,-1.19 (inactive)
5,GGAAGCAAGGAAAAUCAUGTT against Lpo,-0.289 (inactive)
6,CCUAAAGAAGGUCUAUGCCTT against Tmbim6,-0.0538 (inactive)
7,GGACCUGUUUUGGAAAUAUTT against Jchain,-0.613 (inactive)
8,CCAAGAUGGGUUCAUCUCUTT against Cabp5,2.39 (active)
9,GGCACUUAAGUUUCAUAAGTT against Qars,0.466 (inactive)
10,CCCUAGGUCAUAGCUUGACTT against Crtc1,1.58 (inactive)
11,CCACGUGAAGGAGAGAUGATT against Mob2,1.39 (inactive)
12,CCACAAUUACCCAGUAUGATT against Olfr498,-0.939 (inactive)
13,GGUGAUAUGUGUGGGCUUGTT against Fahd2a,-2.06 (active)
14,GCAACCGCGUCACAUUGAATT against Bicc1,0.655 (inactive)
15,CGAAGAUUACCUUUCAAGATT against St6galnac3,0.371 (inactive)
16,GGCAGAGACCUCAAAACCATT against Selplg,-2.33 (active)
17,GCAACUGGCUGAACUCUCATT against Gsdmc2,3.91 (active)
18,CCAUUGAUAUUAAAUCGCUTT against Pik3cg,-0.244 (inactive)
19,GCUCAAAUAACUCCACCACTT against Pola1,-1.73 (inactive)
20,GGCAAAAUUAGCAUCAAAGTT against Slc22a3,0.577 (inactive)
21,CCCUCAUAACUAAUGCUGUTT against Pip5kl1,-0.276 (inactive)
22,GGAGAAGAAGAAAAAGUCATT against BC005537,-0.495 (inactive)
23,GCGGGCCAUAAAGAGACAUTT against Timm17a,-0.164 (inactive)
24,GGUCUUAAAGCAUGAGAAGTT against Med8,0.541 (inactive)
25,GGGAUUGGCUACGACUUCATT against Cbs,2.06 (active)
26,CCUGGCAGACGUGGAACAATT against Ppp1r13l,-0.102 (inactive)
27,GGAAAGAAGGACAUGUUGCTT against Fbxo2,-1.22 (inactive)
28,GGUUUCUGUCCAGAUAAAATT against Ykt6,-0.535 (inactive)
29,GGACUUCACAUUCUUGAGATT against A130010J15Rik,-0.232 (inactive)
